Source: PubChem BioAssay (NCI)
About 83,000 compounds went through this panel and 20% of them were active in at least one assay; those are over-represented in the sample as a whole.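 Treatment: one concentration, 48 hours, 96-well format. Scoring: percent growth, with anything below 10 considered active.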 Unmarked numbers belong to inactive results. The source made the active and inactive calls.

system: IGROV1 ovarian; assay: NCI-60 one-dose screen, 48 h (100 = growth as untreated, 0 = no growth, -100 = all killed); conditions: 10 µM

Structure (SMILES) | growth
COc1ccc(-c2cc(C(=O)N=Nc3c(O)[nH]c4ccc(Br)cc34)c3ccccc3n2)cc1 | 12.3%
CC(=O)c1ccc(Nc2nc(SCCC(C)C)nc(-c3ccc(F)cc3)c2C#N)cc1 | 16%
Clc1cccc(N/N=C/c2c[nH]c3ccccc23)n1 | -4.86% (active)
O=[N+]([O-])c1ccc(-c2nc(-c3ccccc3)c(-c3ccccc3)n2-c2ccc(S(=O)(=O)Nc3ncccn3)cc2)cc1 | 74.3%
O=C(CSc1nnc(-c2ccc3nc(-c4ccc(Cl)cc4)[nH]c3c2)o1)Nc1ccc(Cl)cc1 | -18.8% (active)
CCOC(=O)c1c(CSc2ccccc2)n(C)c2cc(CN(C)C)c(O)c(CN(C)C)c12 | 25.4%
N#Cc1c(NC(=O)c2cccc(C(F)(F)F)c2)sc2c1CCC(O)=C2 | 34.4%
Cc1ccc(-c2nc(Nc3ccc(S(N)(=O)=O)cc3)c3ccccc3n2)cc1 | 66.7%
Cc1ccc2nc(COc3ccc(C(=O)NNC(=S)NC(=O)c4ccccc4)cc3)[nH]c2c1 | 53.4%
O=C(CNc1nc(-c2ccccc2)cs1)Nc1cccc([N+](=O)[O-])c1 | -47.4% (active)
CC(=O)Nc1ccc(-c2cn(-c3cccc(C(=O)Nc4cccc(OC(F)(F)F)c4)c3)nn2)cn1 | 108%
OCCCNc1oc(-c2ccccc2)nc1[P+](c1ccccc1)(c1ccccc1)c1ccccc1 | -19.4% (active)
CC(C)Sc1nc(NC2CC2)c(C#N)c(-c2ccccc2)n1 | 74%
OCCNc1oc(-c2ccccc2)nc1[P+](c1ccccc1)(c1ccccc1)c1ccccc1 | -12.9% (active)
C/C(=C\c1ccc(O)cc1O)c1ccc2ccc(O)cc2[o+]1 | 47.8%
Cc1noc2c(Cc3ccc([N+](=O)[O-])cc3)nn(CC(=O)N/N=C/c3ccc(Cl)cc3)c(=O)c12 | 63.2%
CCOC(=O)CNC(=O)CN(Cc1ccccc1)C(=O)[C@@]1(C)CCC[C@]2(C)[C@H]3CC4C(C(C)C)=C[C@]3(CC[C@H]21)[C@@H]1C(=O)CCC(=O)[C@H]41 | 18.2%
O=C(CSc1nnc(-c2c[nH]c3ccccc23)n1-c1ccccc1)c1ccc(Cl)cc1 | 51.4%
COc1ccc(-c2cc(C(=O)N=Nc3c(O)[nH]c4ccc(F)cc34)c3ccccc3n2)cc1 | 62.3%

Structure (SMILES) | growth
O=C1Nc2ccc(Cl)cc2/C1=C/c1ccc(OCc2ccccn2)cc1 | 54.6%
Cc1noc2c(Cc3ccccc3)nn(CC(=O)N/N=C/c3ccc(Cl)cc3)c(=O)c12 | 41%
COc1ccc2[nH]c(=O)c(CSc3cccc(N)c3)cc2c1 | 74.1%
COc1ccc(C(=O)/C=C/c2cc(F)cc(C(F)(F)F)c2)cc1S(N)(=O)=O | -53.6% (active)
Nc1cc(-c2cccc(C(=O)NCc3ccc4c(c3)OCO4)c2)ccn1 | 112%
Cc1ccc(/C(N)=N/c2sc(-c3ccccc3)nc2-c2ccccc2)cc1 | 94.3%
CN(C(=O)c1ccc(C(C)(C)C)cc1)c1sc2c(c1C#N)CCC(=O)C2 | -34.4% (active)
O=C(NO)c1ccc(CNC(=O)[C@H]2Cc3c([nH]c4ccccc34)[C@H](c3ccccc3)N2)cc1 | 46.9%
COc1ccc2cc([C@H](C)C(=O)NCc3ccccc3)ccc2c1 | 46.9%
Cc1noc2c(Cc3ccccc3)nn(CC(=O)N/N=C/c3ccc(F)cc3)c(=O)c12 | 70.4%
COc1cnc2c(c1)C(=O)c1c-2n(CCCNCCO)c(=O)c2cc(OC)c(OC)cc12 | 27.2%
CN1CCc2c(sc3ncnc(N/N=C/c4cn(-c5ccccc5)nc4-c4ccc(Cl)cc4)c23)C1 | 1.89% (active)
N#Cc1c(NC(=O)c2ccc(C(F)(F)F)cc2C(F)(F)F)sc2c1CCC(=O)C2 | -3.75% (active)
O=C1N/C(=N\c2nccs2)S/C1=C\c1cccs1 | 31.5%
CC(=O)c1ccc(Nc2nc(SC(C)C)nc(-c3ccccc3)c2C#N)cc1 | 8.92% (active)
O=C(CNc1nc(-c2ccccc2)cs1)Nc1ccc([N+](=O)[O-])cc1Cl | 33.9%
O=C(NO)c1ccc(Cn2ccc3c(Nc4ccccc4)ncnc32)cc1 | -30.8% (active)
O=C(NO)c1ccc(CN2CCN(c3nc(-c4ccccc4)c4ccccc4n3)CC2)cc1 | 17.8%

system: OVCAR-3 ovarian; assay: as above; conditions: 10 µM

Structure (SMILES) | growth
COc1ccc(-c2cc(C(=O)N=Nc3c(O)[nH]c4ccc(Br)cc34)c3ccccc3n2)cc1 | 8.75% (active)
CC(=O)c1ccc(Nc2nc(SCCC(C)C)nc(-c3ccc(F)cc3)c2C#N)cc1 | 19%
Clc1cccc(N/N=C/c2c[nH]c3ccccc23)n1 | -12.6% (active)
O=[N+]([O-])c1ccc(-c2nc(-c3ccccc3)c(-c3ccccc3)n2-c2ccc(S(=O)(=O)Nc3ncccn3)cc2)cc1 | 51.7%
O=C(CSc1nnc(-c2ccc3nc(-c4ccc(Cl)cc4)[nH]c3c2)o1)Nc1ccc(Cl)cc1 | -15.4% (active)
CCOC(=O)c1c(CSc2ccccc2)n(C)c2cc(CN(C)C)c(O)c(CN(C)C)c12 | 13.8%
N#Cc1c(NC(=O)c2cccc(C(F)(F)F)c2)sc2c1CCC(O)=C2 | 36.8%
Cc1ccc(-c2nc(Nc3ccc(S(N)(=O)=O)cc3)c3ccccc3n2)cc1 | 61.9%
Cc1ccc2nc(COc3ccc(C(=O)NNC(=S)NC(=O)c4ccccc4)cc3)[nH]c2c1 | 58.2%
O=C(CNc1nc(-c2ccccc2)cs1)Nc1cccc([N+](=O)[O-])c1 | -44.6% (active)
CC(=O)Nc1ccc(-c2cn(-c3cccc(C(=O)Nc4cccc(OC(F)(F)F)c4)c3)nn2)cn1 | 110%
OCCCNc1oc(-c2ccccc2)nc1[P+](c1ccccc1)(c1ccccc1)c1ccccc1 | -8.66% (active)
CC(C)Sc1nc(NC2CC2)c(C#N)c(-c2ccccc2)n1 | 86.5%
OCCNc1oc(-c2ccccc2)nc1[P+](c1ccccc1)(c1ccccc1)c1ccccc1 | -9.22% (active)
C/C(=C\c1ccc(O)cc1O)c1ccc2ccc(O)cc2[o+]1 | 28.7%
Cc1noc2c(Cc3ccc([N+](=O)[O-])cc3)nn(CC(=O)N/N=C/c3ccc(Cl)cc3)c(=O)c12 | 35.8%
CCOC(=O)CNC(=O)CN(Cc1ccccc1)C(=O)[C@@]1(C)CCC[C@]2(C)[C@H]3CC4C(C(C)C)=C[C@]3(CC[C@H]21)[C@@H]1C(=O)CCC(=O)[C@H]41 | 61.1%
O=C(CSc1nnc(-c2c[nH]c3ccccc23)n1-c1ccccc1)c1ccc(Cl)cc1 | 73.9%
COc1ccc(-c2cc(C(=O)N=Nc3c(O)[nH]c4ccc(F)cc34)c3ccccc3n2)cc1 | 59.1%

Structure (SMILES) | growth
O=C1Nc2ccc(Cl)cc2/C1=C/c1ccc(OCc2ccccn2)cc1 | 57.3%
Cc1noc2c(Cc3ccccc3)nn(CC(=O)N/N=C/c3ccc(Cl)cc3)c(=O)c12 | -31.8% (active)
COc1ccc2[nH]c(=O)c(CSc3cccc(N)c3)cc2c1 | 66.9%
COc1ccc(C(=O)/C=C/c2cc(F)cc(C(F)(F)F)c2)cc1S(N)(=O)=O | -95.3% (active)
Nc1cc(-c2cccc(C(=O)NCc3ccc4c(c3)OCO4)c2)ccn1 | 98.5%
Cc1ccc(/C(N)=N/c2sc(-c3ccccc3)nc2-c2ccccc2)cc1 | 84.7%
CN(C(=O)c1ccc(C(C)(C)C)cc1)c1sc2c(c1C#N)CCC(=O)C2 | -69.7% (active)
O=C(NO)c1ccc(CNC(=O)[C@H]2Cc3c([nH]c4ccccc34)[C@H](c3ccccc3)N2)cc1 | 22.7%
COc1ccc2cc([C@H](C)C(=O)NCc3ccccc3)ccc2c1 | 19.9%
Cc1noc2c(Cc3ccccc3)nn(CC(=O)N/N=C/c3ccc(F)cc3)c(=O)c12 | 44.6%
COc1cnc2c(c1)C(=O)c1c-2n(CCCNCCO)c(=O)c2cc(OC)c(OC)cc12 | 3.13% (active)
CN1CCc2c(sc3ncnc(N/N=C/c4cn(-c5ccccc5)nc4-c4ccc(Cl)cc4)c23)C1 | -17.2% (active)
N#Cc1c(NC(=O)c2ccc(C(F)(F)F)cc2C(F)(F)F)sc2c1CCC(=O)C2 | -59.5% (active)
O=C1N/C(=N\c2nccs2)S/C1=C\c1cccs1 | 44.2%
CC(=O)c1ccc(Nc2nc(SC(C)C)nc(-c3ccccc3)c2C#N)cc1 | 25.3%
O=C(CNc1nc(-c2ccccc2)cs1)Nc1ccc([N+](=O)[O-])cc1Cl | 23.4%
O=C(NO)c1ccc(Cn2ccc3c(Nc4ccccc4)ncnc32)cc1 | 19.7%
O=C(NO)c1ccc(CN2CCN(c3nc(-c4ccccc4)c4ccccc4n3)CC2)cc1 | 27.6%
